Assay results: PubChem BioAssay AID504832 (National Center for Advancing Translational Sciences (NCATS), 2011)
The campaign covered roughly 310,000 compounds. About 18,000 (5.8%) were called active. Where a call stands in place of a potency, no number is given. Inconclusive results (about 22%) are left out. This excerpt belongs to a sample that is enriched for actives. Values without a mark were called inactive. Calls follow the shape of the dose curve; as a rule, active = well fitted inhibition curve with a large enough effect; inconclusive = small, poorly fitted or top-dose-only effect, or another doubt; inactive = no such curve, though single readings can be large or run the other way.

Assay: Primary qHTS for delayed death inhibitors of the malarial parasite plastid, 48 hour incubation
Conditions: P. falciparum luciferase growth in erythrocytes; series mostly up to 28.7 µM
Method in brief: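 Cell-based growth assay: transgenic P. falciparum expressing firefly luciferase, cultured in red cells within RPMI 1640 containing 0.5% w/v Albumax, 24 mM bicarbonate and gentamycin. A drop in luciferase activity indicates inhibition.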
Potency is read from the fitted curve at half-maximal effect.

Row | SMILES | Potency | activity change, negative = inhibition
1 | O=S(=O)(Nc1ccc2nc(N3CCOCC3)sc2c1)c1ccccc1 | inactive | –
2 | CCCn1c(SCC(=O)N2CCc3ccccc32)nnc1-c1ccncc1 | inactive | –
3 | CCOc1cc(C(=S)N2CCOCC2)ccc1OS(=O)(=O)c1ccc(Br)cc1 | inactive | –
4 | Cc1c(C(=O)NCCN(C)C)oc2ccc(S(=O)(=O)N3CCCC3)cc12 | inactive | –
5 | CC(C)c1ccc(OCC(O)CN2CCN(c3ccccn3)CC2)cc1 (stereo unspecified) | inactive | –
6 | O=S(=O)(NC1CC1)c1ccc(Cl)cc1 | inactive | –
7 | Cc1cc(C)n2nc(C(=O)OCC(=O)N(CCC#N)c3ccc(F)cc3)nc2n1 | inactive | –
8 | CC(NS(=O)(=O)c1ccc(OCC(=O)N2CCCC2)cc1)c1ccccc1 (stereo unspecified) | inactive | –
9 | O=C(CN1CCN(C(=O)c2ccco2)CC1)Nc1ccc(Cl)c(C(F)(F)F)c1 | inactive | –
10 | Cc1cccc(N(C(=O)Cn2nnc(-c3ccc(C)o3)n2)C(C(=O)NC2CCCC2)c2ccncc2)c1 (stereo unspecified) | inactive | –
11 | Cc1cc(C)cc(NC(=O)CN2C(=O)c3ccccc3C2=O)c1 | inactive | –
12 | COc1ccc(N2CCN(C(=O)Cn3cnc4sc(C)c(S(=O)(=O)N5CCOCC5)c4c3=O)CC2)cc1 | inactive | –
13 | COc1ccc(CN2CCN(C(=O)CCC(=O)Nc3nnc(C(C)C)s3)CC2)cc1F | inactive | –
14 | Cc1c(C)c2c(OCC(=O)NCCCO)cc3c(c2oc1=O)CCC(C)(C)O3 | inactive | –
15 | CS(=O)(=O)N(CC(=O)Nc1ccc(F)cc1)C1CCCCC1 | inactive | –
16 | CCOC(=O)C1CCN(C(=O)COC(=O)C2CCN(S(=O)(=O)c3ccc4c(c3)OCCO4)CC2)CC1 | 13.1 µM (active) | –
17 | CCCCCn1c(=O)c(C(=O)Nc2c(C)n(C)n(-c3ccccc3)c2=O)c(O)c2ccccc21 | inactive | –
18 | CC1Sc2ccc(S(=O)(=O)CCC(=O)NCc3ccccc3Cl)cc2NC1=O (stereo unspecified) | inactive | –
19 | CCCc1cc(=O)n2[nH]c(C)c(-c3ccc(Cl)cc3)c2n1 | inactive | –
20 | C=CCN1C=C2C(=O)C(C)(OC(=O)CCc3ccccc3)C(=O)C=C2C=C1c1ccc(C#N)cc1 (stereo unspecified) | 11.7 µM (active) | –
21 | COc1ccc(C(C(=O)NC2CCCCC2)N(C(=O)CCl)c2ccccc2Cl)cc1 (stereo unspecified) | inactive | –
22 | CCc1nnc(NC(=O)CSCc2cc(=O)n3cc(C)sc3n2)s1 | inactive | –
23 | CCN1CCN(c2nc(Nc3cc(OC)ccc3OC)nc(Nc3cc(OC)ccc3OC)n2)CC1 | 9.28 µM (active) | –

Row | SMILES | Potency | activity change, negative = inhibition
24 | COc1ccc(N2CCN(c3ccc([N+](=O)[O-])cc3Cl)CC2)cc1 | inactive | –
25 | COC(=O)C1(C)NC(c2ccccc2OC)C2C(=O)N(c3ccccc3)C(=O)C21 (stereo unspecified) | inactive | –
26 | COc1ccccc1NC(=O)CSc1nc2sc3c(c2c(=O)n1-c1ccccc1)CCN(C)C3 | 1.65 µM (active) | –
27 | O=C(CN1CCCCCC1)N1c2ccccc2Sc2ccc(C(F)(F)F)cc21 | 13.1 µM (active) | –
28 | O=C(Nc1ccc(S(=O)(=O)N2CCCCCC2)cc1)c1c(F)cccc1F | inactive | –
29 | C[n+]1ccccc1C1CCCC/C1=N\Nc1ccc([N+](=O)[O-])cc1[N+](=O)[O-] (stereo unspecified) | 3.7 µM (active) | –
30 | Cc1cccc(OP(=O)(Nc2c(C)n(C)n(-c3ccccc3)c2=O)Oc2cccc(C)c2)c1 | inactive | –
31 | Cc1ccnc(NC(=O)CNC(=O)c2ccccc2)c1 | inactive | –
32 | Cc1ccc2nc(SCC(=O)NC3CCCC3)[nH]c2c1 | inactive | –
33 | C=CCOc1ccc(/C=C/C(=O)OC(C)C(=O)Nc2ccc(NC(C)=O)cc2)cc1 (stereo unspecified) | inactive | –
34 | CN(c1ccccc1)S(=O)(=O)c1ccc2[nH]c(=O)[nH]c2c1 | inactive | –
35 | CCO[C@H]1OC(C(=O)N2CCCCCCC2)=C[C@@H](c2ccc(C(F)(F)F)cc2)[C@@H]1CCCO | 3.7 µM (active) | –
36 | O=C1c2ccccc2S(=O)(=O)N1Cc1c(F)cccc1Cl | inactive | –
37 | O=C(Nc1cccnc1)c1cccc(S(=O)(=O)N2CCCC2)c1 | inactive | –
38 | COc1cc(CCC(=O)N2CCN(c3ccccc3Cl)CC2)cc(OC)c1OC | – | 1.7% [at 0.00184 µM]
39 | Cc1ccc(C)n1C(Cc1ccccc1)C(=O)O (stereo unspecified) | inactive | –
40 | C[C@H](NC(=O)c1nc[nH]c1C(=O)N[C@@H](C)C(=O)OC(C)(C)C)C(=O)OC(C)(C)C | 9.28 µM (active) | –
41 | O=C(c1ccncc1)N1CCN(S(=O)(=O)c2cc(C(F)(F)F)cc(C(F)(F)F)c2)CC1 | 11.7 µM (active) | –
42 | O=[N+]([O-])c1ccc(N(CCO)Cc2ccccc2)c([N+](=O)[O-])c1 | 4.65 µM (active) | –
43 | NC(=O)c1ccsc1NC(=O)COC(=O)Cc1n[nH]c(=O)c2ccccc12 | inactive | –
44 | O=C(Nc1ccc(NC(=O)c2ccc3c(c2)OCO3)cc1)c1cccc(Cl)c1 | inactive | –
45 | Cc1ccc(CN2C(=O)CCC2C(=O)NCCCN2CCCCC2C)cc1 (stereo unspecified) | inactive | –
46 | CCN(C(=O)COC(=O)CCOc1cccc(C)c1)c1c(N)n(Cc2ccccc2)c(=O)[nH]c1=O | inactive | –
